PNC assembly inh: perinucleolar compartment assembly inhibition | 3.1% of 140,000 active | AID 2417 | activity change (PNC), negative = inhibition, % at 10 µM | PC3M PTB-GFP, PNC prevalence imaging, 16 h; active compounds read low;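 active means readout at or below -70, meaning at least 70% loss of cells showing the perinucleolar compartment, a nuclear body marking cancer cells; inconclusive means readout between -30 and a set limit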;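 further: plate controls were DMSO wells for no effect and camptothecin positive control wells for full effect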
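PC3M cells stably expressing PTB-GFP, 750–1000 cells/well, treated 16 h at 37 °C with compound (23 nl of library stock), in duplicate. After paraformaldehyde fixation and Hoechst stain, imaged at 20x; PNC prevalence scored by image analysis.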
HPGD block: blocks human HPGD enzyme activity; purified HPGD, NADH fluorescence kinetic, PGE2 substrate; AID 894; 4.3% of 150,000 active; Potency, µM, for the others: at the top dose activity change, negative = inhibition, hits mostly inhibitors; further: potency means the concentration at half of the fitted maximal effect
Target sequence (P15428 whole entry, looked up): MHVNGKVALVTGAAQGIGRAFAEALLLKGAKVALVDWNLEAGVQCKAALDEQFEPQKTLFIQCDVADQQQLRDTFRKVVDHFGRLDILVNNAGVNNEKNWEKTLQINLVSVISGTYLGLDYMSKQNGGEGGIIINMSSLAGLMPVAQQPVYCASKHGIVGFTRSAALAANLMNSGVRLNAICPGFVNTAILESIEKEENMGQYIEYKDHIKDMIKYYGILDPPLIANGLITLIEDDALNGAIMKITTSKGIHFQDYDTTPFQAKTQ
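NADH formation kinetics: reaction with 30 uM PGE2 and 1 mM NAD+ (final), 20 nM enzyme, Tris-HCl pH 8 with Tween 20, after 15 min compound preincubation at room temperature. Fluorescence change, last versus first of five reads.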
ALDH1A1 inh: blocks purified human ALDH1A1 activity. P00352. Purified ALDH1A1, NADH fluorescence, propionaldehyde substrate. Potency, µM (top dose mostly 75.3 µM), without a hit: at the highest dose activity, negative = inhibition, usual class: inhibitors. 7.3% of 220,000 active. AID 1030;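 further: potency means the concentration at half of the fitted maximal effect; plate controls were no enzyme wells and a reference inhibitor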
IMPase cell inh: cell-permeable inhibitors of inositol monophosphatase (IMPase); AID 901; 120,000 tested, under 10 active; P97697; inhibition (IP1 accumulation), % at 46.1 µM; CHO-M1 cells, IP1 accumulation, HTRF TR-FRET ratio; active means well fitted curve in the direction sought with a large enough effect in the signal ratio, not every such curve was filed as active; inconclusive means small, poorly fitted or top-dose-only effect, or a change in a side signal; inactive means no such curve, though single readings can be large or run the other way; the % refers to the signal ratio;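 further: cells stimulated with carbachol in lithium chloride buffer; plate controls were DMSO basal wells for no effect and reference inhibitor wells for full effect; higher means more IMPase inhibition seen as more IP1 and lower FRET ratio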
Target sequence (P97697 whole entry, looked up): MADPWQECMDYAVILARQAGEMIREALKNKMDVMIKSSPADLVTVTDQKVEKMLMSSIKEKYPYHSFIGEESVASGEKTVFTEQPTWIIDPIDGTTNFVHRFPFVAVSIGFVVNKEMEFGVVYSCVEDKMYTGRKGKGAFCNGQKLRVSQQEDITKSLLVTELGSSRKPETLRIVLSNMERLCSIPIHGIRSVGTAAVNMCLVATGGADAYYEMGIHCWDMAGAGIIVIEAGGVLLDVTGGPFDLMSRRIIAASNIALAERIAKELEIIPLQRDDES
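In this qHTS, compounds (final up to 46 uM) act on CHO-M1 cells that are then activated through the M1 receptor with carbachol, in pH 7.4 buffer containing 50 mM LiCl, for 30 min. IP1 accumulation is quantified by the IP-One immunoassay.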
IMPase Li inh: membrane-permeable IMPase blocker, potentiated with lithium; 0.35% of 210,000 active; CHO-M1 cells, IP1 TR-FRET (IP-One), carbachol + lithium; Potency, µM (highest dose often 59.4 µM), inactives show at the top dose activity, negative = IMPase inhibition, usual class: inhibitors; active means well fitted inhibition curve with a large enough effect; inconclusive means small, poorly fitted or top-dose-only effect; inactive means no such curve, though single readings can be large or run the other way;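 further: IP1 builds up when IMPase is blocked and the TR-FRET signal falls; potency means the concentration at half of the fitted maximal effect; plate controls were basal vehicle for no effect and high inhibitor control for full effect; nearly all actives have a fitted effect of over 50% in size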
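Lithium-sensitised IP1 accumulation assay; M1-expressing CHO cells treated 30 min at 37C with compound. Competitive antibody detection by time-resolved FRET followed a 10 min room-temperature lysis step.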
Starred values were filed as active, the others as inactive; ? = inconclusive; · = not tested or not shown; [ ] = dose if it differs, or a comment. Rows were chosen to be rich in hits. Some 11% of all compounds tested hit in one or more screens of this group. Unless noted, the call rests on the fitted dose curve; in most records, active means well fitted inhibition curve with a large enough effect (not every such curve was filed as active); inconclusive means small, poorly fitted or top-dose-only effect, or another doubt; inactive means no such curve, though single readings can be large or run the other way. Unless noted, on the % scale 0 is the no-effect control and ±100 the full control effect.

SMILES	PNC assembly inh	HPGD block	ALDH1A1 inh	IMPase cell inh	IMPase Li inh
CC1CCc2c(sc(NC(=O)CSc3nnc(-c4ccccc4)o3)c2C#N)C1 (centres undefined)	-12.0	-2.0%	-10.1%	5.5	3.1%
O=S(=O)(c1ccccc1)N1CCC2(CCN(c3cccc(-c4ccccc4)c3)CC2)CC1	·	?	?	·	1.1%
CC1(c2ccccc2)CC(C)(C)N2C(=O)C(=O)c3cccc1c32 (centres undefined)	·	·	0.501µM*	·	12.3%
O=C1NN(c2ccccc2)C(=O)/C1=C\c1cccc(OC(=O)c2cccs2)c1	-6.5	2.51µM*	7.94µM*	-0.6	23.5%[38.3 µM]
Cc1cccc(NC(=S)NN2CCN(C)CC2)c1C	51.4	-8.4%	20.1%	-1.0	22.8%[38.3 µM]
COC(=O)C1=C(C)OC(N)=C(C#N)C1c1cc(C)sc1C (centres undefined)	?	28.2µM*	?	-6.7	44.7%[38.3 µM]
Cc1cccc(CN2CCC(CNC(=O)CCNC(=O)Cn3ccc4ccccc4c3=O)CC2)c1	?	-2.4%	8.9%	-0.7	0.3%
CCC1(C)Cc2c(sc3nn[nH]c(=O)c23)CO1 (centres undefined)	19.1	?	?	-5.6	16.8%[38.3 µM]
C=CCn1c(=O)c(C(=O)Nc2ccccc2S(N)(=O)=O)c(O)c2ccccc21	·	·	10.6%	·	-0.2%
CCOC(=O)N/N=C1/C[C@@H](O)[C@@H](O)[C@@H]2[C@@H]3C(=O)N(C(C)(C)C)C(=O)[C@H]3CC[C@@H]12	·	·	9.9%[13.5 µM]	·	·
COc1ccccc1NC(=O)Cn1c(=O)n2nc(C)nc2c2ccccc21	?	-15.6%	20µM*	1.9	-10.4%[38.3 µM]
O=C(c1cccc(F)c1)N1CCC2(CCN(Cc3cc(C(F)(F)F)cc(C(F)(F)F)c3)CC2)CC1	·	-8.7%	-4.4%	·	30.5%
C/C=C(\C)CN1CCN(c2cc(C)ccc2C)CC1	-28.9	-15.5%	15.8µM*	1.3	1.7%[38.3 µM]
COCCNC(=O)CSc1nc2cc(OC)c(OC)cc2c(=O)n1Cc1ccco1	?	-13.7%	2.24µM*	12.5	1.0%[38.3 µM]
Cc1ccc2c(c1)C(=O)c1ccccc1CS2=O (centres undefined)	?	-22.6%	2.51µM*	·	4.5%
Cc1nn(CCO)c(C)c1Oc1ccccc1O	8.5	-3.4%	-5.5%	2.4	-8.6%[38.3 µM]
Clc1cccc2sc(N3CCCCC3)nc12	-82.3*	?	-1.8%	1.6	24.4%[38.3 µM]
CCOC(=O)c1ccccc1NC(=O)CSc1ncc(C(=O)OCC)c(N)n1	-25.7	-7.2%	20µM*	7.8	36.0%[38.3 µM]
CC1(C)Cc2c(sc3nnn(Cc4ccccc4)c(=O)c23)CO1	13.7	31.6µM*	?	·	18.3%
CC[N+](C)(CC)CCN1C(=O)c2ccccc2S1(=O)=O	·	-3.4%	25.6%[13.5 µM]	·	-8.6%
O=C(NCCc1nc2ccccc2[nH]1)c1ccc([N+](=O)[O-])cc1	·	·	5.0%	·	·
Nc1nc2ccc(S(=O)(=O)N3CCCCC3)cc2s1	-12.6	14.1µM*	6.31µM*	?	31.8%[38.3 µM]
COc1ccc(OCC(O)CN2CCN(c3ccccc3)CC2)cc1 (centres undefined)	·	·	-6.1%	·	0.8%
CCN1C(=O)C2C(C1=O)N1C(c3ccccc3)C3C(=O)N(CC)C(=O)C3N1C2c1ccccc1 (centres undefined)	25.8	-5.3%	-6.1%	-1.9	4.9%[38.3 µM]
COc1ccc(OC)c2sc(N3CCc4ccccc4C3)nc12	·	·	?	·	5.1%
SMILES	PNC assembly inh	HPGD block	ALDH1A1 inh	IMPase cell inh	IMPase Li inh
Cn1c(SCC(=O)N2CCCc3ccccc32)nnc1-c1ccccc1	6.1	-7.7%	25.1µM*	13.9	-16.6%[38.3 µM]
COC(=O)C/C=C/[C@@H](C)[C@H](OC)c1c(Br)ccc2c1OCO2	·	-16.0%	1.2%	·	17.4%
O=C(NC(NNc1ccc([N+](=O)[O-])cc1)(C(F)(F)F)C(F)(F)F)c1ccc(Cl)cc1	-82.4*	15.8µM*	?	11.7	16.8%[38.3 µM]
COc1cccc(C2CC(C(F)(F)F)n3ncc(C(=O)NCc4ccco4)c3N2)c1 (centres undefined)	-28.1	20µM*	-3.5%	0.6	28.2%[38.3 µM]
Cc1cc(NC(=O)CSc2ccccc2)no1	7.0	-8.0%	4.9%	0.4	-2.0%[38.3 µM]
Cc1oc(-c2ccc3c(c2)OCCO3)cc1C(=O)NC(CCC(=O)O)C(=O)O (centres undefined)	-19.2	14.1µM*	7.94µM*	-5.6	-3.8%[38.3 µM]
COc1cc2oc(=O)cc(-c3cccc(-c4cccc(C)c4)c3)c2c(OC)c1OC	·	?	?	·	23.3%
CC1CC(C)CN(CC(O)COCCOc2ccc(Br)cc2)C1 (centres undefined)	-101.5*	-4.9%	5.9%	·	-0.4%
CCCOc1ccc(N2C(=O)CC(N(CCc3ccc(OC)c(OC)c3)C(=S)Nc3ccccc3)C2=O)cc1 (centres undefined)	-1.9	-15.7%	25.1µM*	10.1	-9.3%
Cc1ccc(S(=O)(=O)N2CCCC(C(=O)N(Cc3cccs3)C3CC3)C2)cc1 (centres undefined)	?	-5.9%	7.08µM*	15.3	33.6%[38.3 µM]
OC[C@H]1O[C@@H](n2cnc3cncnc32)[C@H](O)[C@@H]1O	·	-12.2%	-2.8%	·	-6.3%
C[C@@]12CCC(O)C[C@H]1CCc1ccccc12 (some centres undefined)	·	-5.8%	-1.9%	·	-5.7%
O=C(/C=C/c1ccccc1)c1ccc2c(c1)OCCCCO2	?	?	?	9.1	21.5%[38.3 µM]
CC(=O)Nc1ncc2c(n1)CC(c1ccco1)CC2=O (centres undefined)	-29.5	-7.4%	-12.4%	-5.4	18.7%[38.3 µM]
CCn1c(C)nc2cc(C(=O)N/N=C/c3ccc(O)c(O)c3O)ccc21	·	·	1.41µM*	·	7.9%
O=C(OCc1nnc(-c2ccccc2)o1)c1ccc(CO)cc1	·	·	15.0%	·	-3.4%
O=C(COC(=O)c1ccco1)NCc1ccc(F)cc1	·	·	5.4%	·	0.7%
CCCCCCCCCC[Si](C)(C)CCC(=O)N[C@@H](Cc1ccc(C)cc1)c1ccccc1	·	·	·	3.8	·
COc1ccccc1N1CCN(S(=O)(=O)c2ccc3nc(-c4ccccc4)[nH]c3c2)CC1	-113.4*	-20.3%	-3.2%	·	2.2%
COC(=O)c1ccccc1NC(=O)CNc1cc(OC)c(OC)cc1C	?	-15.2%	10µM*	7.3	14.6%
COC(=O)c1cc(C)nc(Sc2ccccc2N)n1	·	·	3.55µM*	·	·
CCOc1ccccc1NC(=O)CSc1nnc(-c2ccco2)n1Cc1ccco1	-22.8	-24.7%	?	3.8	17.6%[38.3 µM]
O=C(COc1ccc(Cl)cc1Cl)NC(=S)N1CCCc2ccccc21	-0.7	22.4µM*	7.51µM*	6.7	-94.5%[38.3 µM]
CCOc1ccc(C(=S)N2CCOCC2)cc1OCC	?	?	?	-8.0	9.3%[38.3 µM]
CC1(C(=O)NC2CCCCCCC2)CC1(Cl)Cl (centres undefined)	16.4	?	-9.0%	8.5	2.6%[38.3 µM]

Screening results as filed in PubChem BioAssay.
